Results from PubChem BioAssay (EPA / NIEHS).
Activity calls are given as the source filed them. Rule for the calls: active = hit-call score of the fitted dose curve at least 0.9, where 1 is the maximum; inactive = score below 0.9.

Tests used:
[1] = ATG_PXRE_CIS: Attagene CIS-FACTORIAL HepG2 Assay for human Pregnane X Receptor Element (PXRE) (AID 2282957); details: HepG2 Attagene CIS-FACTORIAL PXRE reporter, mRNA; actives raise or lower the signal
Procedure, shortened: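 After a 24 h chemical incubation, total RNA from transfected HepG2 cells was reverse-transcribed and reporter cDNA amplified, FAM-labeled, HpaI-digested and sized by capillary electrophoresis. DMSO served as baseline for bidirectional curve fitting.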

[2] = ATG_PPRE_CIS: Attagene CIS-FACTORIAL HepG2 Assay for human Peroxisome Proliferator-activated Response Element (PPRE) (AID 2282958); details: HepG2 PPRE cis-element reporter, Attagene transcription factor profiling; actives raise or lower the signal
Procedure, shortened: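 Multiplexed reporter transcription units under cis-regulatory promoters were transfected into HepG2 cells to capture endogenous factor activity. A 24 h incubation preceded RNA isolation and fluorescent RT-PCR fragment analysis.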

[3] = ATG_RORE_CIS: Attagene CIS-FACTORIAL HepG2 Assay for human RAR-related Orphan Receptor Element (RORE) (AID 2282959); details: HepG2 Attagene cis-factorial RORE reporter, mRNA; actives raise or lower the signal
Procedure, shortened: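 Fluorescence intensity of reporter-specific cDNA fragments, separated by capillary electrophoresis, gives the signal. Source: HepG2 liver cells transiently transfected with cis-element reporters and exposed 24 h; DMSO-normalized bidirectional fit.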

[4] = ATG_Sox_CIS: Attagene CIS-FACTORIAL HepG2 Assay for human SRY-box transcription factor (SOX) (AID 2282960); details: HepG2 Attagene cis-factorial SOX reporter, mRNA; actives raise or lower the signal
Procedure, shortened: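 After 24 h of chemical treatment, transfected HepG2 reporter cells are lysed for total RNA. Transcript levels come from RT-PCR with labelled primer extension and capillary electrophoresis, analysed bidirectionally versus DMSO.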

[5] = molecular target: Transcription factor Sp1 (Homo sapiens) (UniProt P08047); assay: ATG_Sp1_CIS: Attagene CIS-FACTORIAL HepG2 Assay for human Specificity Protein 1 (Sp1) (AID 2282961); details: HepG2 Sp1 cis-reporter transcription, actives raise or lower the signal
Chain of Transcription factor Sp1 (Homo sapiens) (P08047 whole entry, looked up): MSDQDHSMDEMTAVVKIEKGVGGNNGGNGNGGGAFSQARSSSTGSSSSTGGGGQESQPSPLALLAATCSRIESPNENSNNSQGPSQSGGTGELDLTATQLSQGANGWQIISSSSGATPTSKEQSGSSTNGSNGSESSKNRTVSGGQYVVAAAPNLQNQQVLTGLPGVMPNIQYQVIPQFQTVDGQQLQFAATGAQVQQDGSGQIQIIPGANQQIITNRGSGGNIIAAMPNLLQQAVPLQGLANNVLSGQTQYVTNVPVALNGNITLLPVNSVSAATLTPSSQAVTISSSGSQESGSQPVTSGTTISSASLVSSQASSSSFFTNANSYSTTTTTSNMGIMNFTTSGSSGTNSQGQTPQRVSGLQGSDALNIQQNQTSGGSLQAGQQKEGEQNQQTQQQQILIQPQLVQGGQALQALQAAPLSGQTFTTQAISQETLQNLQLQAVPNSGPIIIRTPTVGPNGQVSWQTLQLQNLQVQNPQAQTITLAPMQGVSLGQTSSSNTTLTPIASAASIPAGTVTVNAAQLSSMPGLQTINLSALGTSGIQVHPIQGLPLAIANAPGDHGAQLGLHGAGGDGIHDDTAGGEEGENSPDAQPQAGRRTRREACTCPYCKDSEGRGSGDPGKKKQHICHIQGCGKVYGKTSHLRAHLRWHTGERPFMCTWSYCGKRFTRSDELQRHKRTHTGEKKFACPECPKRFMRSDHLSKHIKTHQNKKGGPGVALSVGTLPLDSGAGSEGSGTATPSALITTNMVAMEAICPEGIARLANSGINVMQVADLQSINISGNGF
Procedure, shortened: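 Sp1-driven reporter mRNA, read as capillary electrophoresis fluorescence after RT-PCR, in transiently transfected HepG2 cells dosed for 24 h; signal change in either direction relative to DMSO.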

[6] = ATG_SREBP_CIS: Attagene CIS-FACTORIAL HepG2 Assay for human Sterol Regulatory Element Binding (SREBP) (AID 2282962); details: HepG2 Attagene cis-factorial SREBP reporter, mRNA; actives raise or lower the signal
Procedure, shortened: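 Readout: fluorescent reporter-transcript peaks resolved by capillary electrophoresis after RT-PCR. Cells were human HepG2 carrying transfected cis-promoter reporter constructs, dosed for 24 h. Gain or loss of signal was fitted against DMSO controls.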

[7] = molecular target: Signal transducer and activator of transcription 3 (Homo sapiens) (UniProt P40763); assay: ATG_STAT3_CIS: Attagene CIS-FACTORIAL HepG2 Assay for human Signal Transducer and Activator of Transcription 3 (STAT3) (AID 2282963); details: HepG2, Attagene cis-factorial STAT3 reporter transcription; actives raise or lower the signal
Chain of Signal transducer and activator of transcription 3 (Homo sapiens) (P40763 whole entry, looked up, the tested form may be a part): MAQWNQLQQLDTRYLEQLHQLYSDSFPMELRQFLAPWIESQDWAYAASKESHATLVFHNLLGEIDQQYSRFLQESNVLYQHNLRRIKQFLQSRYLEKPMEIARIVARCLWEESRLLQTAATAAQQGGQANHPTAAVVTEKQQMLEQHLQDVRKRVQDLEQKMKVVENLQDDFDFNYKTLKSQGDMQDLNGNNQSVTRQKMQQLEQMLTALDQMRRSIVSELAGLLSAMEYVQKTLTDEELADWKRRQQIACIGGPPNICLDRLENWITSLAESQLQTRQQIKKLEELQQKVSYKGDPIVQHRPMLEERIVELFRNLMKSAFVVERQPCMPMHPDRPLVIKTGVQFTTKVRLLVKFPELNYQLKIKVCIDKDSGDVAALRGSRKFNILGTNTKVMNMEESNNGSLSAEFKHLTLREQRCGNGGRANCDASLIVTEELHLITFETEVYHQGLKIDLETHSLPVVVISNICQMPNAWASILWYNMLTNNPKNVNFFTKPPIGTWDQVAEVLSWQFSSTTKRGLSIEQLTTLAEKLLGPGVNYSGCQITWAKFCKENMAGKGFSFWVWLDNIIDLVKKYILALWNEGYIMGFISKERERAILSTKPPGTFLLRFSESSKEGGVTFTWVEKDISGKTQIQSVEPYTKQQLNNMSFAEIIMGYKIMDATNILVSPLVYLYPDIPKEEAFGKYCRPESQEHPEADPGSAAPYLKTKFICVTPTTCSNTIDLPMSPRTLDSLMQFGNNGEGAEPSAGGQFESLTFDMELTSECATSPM
Procedure, shortened: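 Fluorescence intensity of 6-FAM-labelled reporter fragments, separated by capillary electrophoresis after RT-PCR, gave the signal. Cells were HepG2 transfected with cis-element reporter units and treated 24 h; fitting was bidirectional relative to DMSO.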

[8] = ATG_TA_CIS: Attagene CIS-FACTORIAL HepG2 Assay for human TA Basal Promoter (AID 2282964); details: HepG2 Attagene CIS-factorial TA basal promoter reporter; actives raise or lower the signal
Procedure, shortened: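 Transient MRTU transfection of HepG2 preceded 24 h compound exposure. Reporter mRNA levels were then read by RT-PCR with capillary electrophoresis, and this background-control endpoint was fitted bidirectionally to DMSO.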

[9] = ATG_TCF_b_cat_CIS: Attagene CIS-FACTORIAL HepG2 Assay for human T-Cell-Factor with beta-catenin (TCF/b-cat) (AID 2282965); details: HepG2 TCF/beta-catenin cis-reporter transcription, actives raise or lower the signal
Procedure, shortened: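 HepG2 cells transiently transfected with cis-promoter-driven multiplexed reporter units; reporter mRNA measured 24 h after dosing by RT-PCR, FAM labelling, HpaI digestion and capillary electrophoresis. Bidirectional fitting relative to DMSO baseline.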

## NNc1nc(-c2ccc(N)cc2)cs1
[1]
  outcome: inactive
[2]
  outcome: inactive
[3]
  outcome: inactive
[4]
  outcome: inactive
[5]
  outcome: inactive
[6]
  outcome: inactive
[7]
  outcome: inactive
[8]
  outcome: inactive
[9]
  outcome: inactive

## O=S(=O)(O)NC1CCCCC1
[1]
  outcome: inactive
[5]
  outcome: inactive
[6]
  outcome: inactive
[7]
  outcome: inactive
[8]
  outcome: inactive
[9]
  outcome: inactive

## O=C[C@H](O)[C@H](O)[C@H](O)CO
[1]
  outcome: inactive
[2]
  outcome: inactive
[3]
  outcome: inactive
[4]
  outcome: inactive
[5]
  outcome: inactive
[6]
  outcome: inactive
[7]
  outcome: inactive
[8]
  outcome: inactive
[9]
  outcome: inactive

## C=COCCOCCOCCOC=C
[1]
  outcome: inactive
[2]
  outcome: inactive
[3]
  outcome: inactive
[4]
  outcome: inactive
[6]
  outcome: inactive
[7]
  outcome: inactive
[8]
  outcome: inactive
[9]
  outcome: inactive

## NC(=O)Nc1ccc(Cl)cc1
[1]
  outcome: inactive
[2]
  outcome: inactive
[6]
  outcome: inactive
[7]
  outcome: inactive
[8]
  outcome: inactive
[9]
  outcome: inactive

## COc1c(Cl)c(Cl)c(Cl)c(Cl)c1Cl
[3]
  outcome: inactive
[4]
  outcome: inactive
[6]
  outcome: inactive
[7]
  outcome: inactive
[8]
  outcome: inactive
[9]
  outcome: inactive

## CC1=CC(=O)NS(=O)(=O)O1
[1]
  AC50: 55.8 µM (active)
[2]
  outcome: inactive
[3]
  outcome: inactive
[4]
  outcome: inactive
[5]
  outcome: inactive
[6]
  outcome: inactive
[7]
  outcome: inactive
[8]
  outcome: inactive
[9]
  outcome: inactive

## CCCCCCCCCOC(C)=O
[1]
  AC50: 49 µM (active)
[2]
  outcome: inactive
[4]
  outcome: inactive
[5]
  outcome: inactive
[6]
  outcome: inactive
[7]
  outcome: inactive
[8]
  outcome: inactive
[9]
  outcome: inactive

## CCCCCC(CO)CCC (configuration not stated)
[1]
  outcome: inactive
[2]
  outcome: inactive
[4]
  outcome: inactive
[5]
  outcome: inactive
[6]
  outcome: inactive
[7]
  outcome: inactive
[8]
  outcome: inactive
[9]
  outcome: inactive

## FC1(F)C(F)(F)C(F)(F)C2(F)C(F)(C1(F)F)C(F)(F)C(F)(F)C1(F)C(F)(F)C(F)(F)C(F)(F)C(F)(F)C12F (configuration not stated)
[1]
  AC50: 37.5 µM (active)
[2]
  outcome: inactive
[3]
  outcome: inactive
[4]
  outcome: inactive
[6]
  outcome: inactive
[7]
  outcome: inactive
[8]
  outcome: inactive
[9]
  outcome: inactive

## O=Cc1ccc(Cl)c([N+](=O)[O-])c1
[1]
  AC50: 67.5 µM (active)
[3]
  outcome: inactive
[4]
  AC50: 109 µM (active)
[5]
  AC50: 146 µM (active)
[6]
  AC50: 137 µM (active)
[7]
  outcome: inactive
[8]
  outcome: inactive
[9]
  AC50: 65.1 µM (active)

## CC1(CO)CN(c2ccccc2)NC1=O (configuration not stated)
[2]
  outcome: inactive
[4]
  outcome: inactive
[5]
  outcome: inactive
[6]
  outcome: inactive
[7]
  outcome: inactive
[8]
  outcome: inactive
[9]
  outcome: inactive

## CC(=O)c1c(C)cc(C(C)(C)C)cc1C
[1]
  AC50: 27.1 µM (active)
[3]
  outcome: inactive
[6]
  outcome: inactive
[7]
  outcome: inactive
[8]
  outcome: inactive
[9]
  outcome: inactive

## CCCC(=O)OCCC(C)CCC=C(C)C (configuration not stated)
[1]
  AC50: 56.1 µM (active)
[2]
  outcome: inactive
[3]
  outcome: inactive
[4]
  outcome: inactive
[5]
  outcome: inactive
[6]
  outcome: inactive
[7]
  outcome: inactive
[8]
  outcome: inactive
[9]
  outcome: inactive

## Cc1ccc2n[nH]nc2c1
[1]
  outcome: inactive
[2]
  outcome: inactive
[3]
  outcome: inactive
[6]
  outcome: inactive
[7]
  outcome: inactive
[8]
  outcome: inactive
[9]
  outcome: inactive

## CC(C)(CO)[N+](=O)[O-]
[1]
  outcome: inactive
[3]
  outcome: inactive
[4]
  outcome: inactive
[5]
  outcome: inactive
[6]
  outcome: inactive
[7]
  outcome: inactive
[8]
  outcome: inactive
[9]
  outcome: inactive

## NC(=O)c1ccccc1Cl
[1]
  AC50: 40.7 µM (active)
[2]
  outcome: inactive
[4]
  AC50: 68.9 µM (active)
[5]
  AC50: 41.1 µM (active)
[6]
  outcome: inactive
[7]
  outcome: inactive
[8]
  outcome: inactive
[9]
  AC50: 65.8 µM (active)

## CCC(=O)OCCC(C)CCC=C(C)C (configuration not stated)
[2]
  outcome: inactive
[3]
  outcome: inactive
[5]
  outcome: inactive
[6]
  outcome: inactive
[7]
  outcome: inactive
[8]
  outcome: inactive
[9]
  outcome: inactive

## CCCCC(CC)COC(=O)/C=C\C(=O)OCC(CC)CCCC (configuration not stated)
[1]
  AC50: 4.85 µM (active)
[2]
  AC50: 100 µM (active)
[3]
  AC50: 100 µM (active)
[4]
  outcome: inactive
[5]
  outcome: inactive
[6]
  outcome: inactive
[7]
  outcome: inactive
[8]
  outcome: inactive
[9]
  outcome: inactive

## S=C(S)NCCNC(=S)S
[1]
  outcome: inactive
[3]
  outcome: inactive
[4]
  outcome: inactive
[5]
  outcome: inactive
[6]
  outcome: inactive
[7]
  outcome: inactive
[8]
  outcome: inactive
[9]
  outcome: inactive

## CO[Si](CCCn1c(=O)n(CCC[Si](OC)(OC)OC)c(=O)n(CCC[Si](OC)(OC)OC)c1=O)(OC)OC
[1]
  AC50: 28.6 µM (active)
[2]
  outcome: inactive
[3]
  outcome: inactive
[4]
  outcome: inactive
[5]
  outcome: inactive
[6]
  outcome: inactive
[7]
  outcome: inactive
[8]
  outcome: inactive
[9]
  outcome: inactive

## COc1ccc(Cl)cc1C
[1]
  outcome: inactive
[4]
  outcome: inactive
[5]
  outcome: inactive
[6]
  outcome: inactive
[7]
  outcome: inactive
[8]
  outcome: inactive
[9]
  outcome: inactive

## Cc1ccc2sc3cccc(C)c3c2c1
[1]
  outcome: inactive
[2]
  outcome: inactive
[3]
  outcome: inactive
[4]
  outcome: inactive
[5]
  outcome: inactive
[6]
  outcome: inactive
[7]
  outcome: inactive
[8]
  outcome: inactive
[9]
  outcome: inactive

## Nc1nc2ccc([N+](=O)[O-])cc2s1
[1]
  AC50: 19.8 µM (active)
[2]
  AC50: 45.6 µM (active)
[5]
  outcome: inactive
[6]
  outcome: inactive
[7]
  outcome: inactive
[8]
  outcome: inactive
[9]
  outcome: inactive

## C=CC(C)(O)CCC=C(C)CCC=C(C)C (configuration not stated)
[3]
  outcome: inactive
[4]
  AC50: 148 µM (active)
[5]
  AC50: 161 µM (active)
[6]
  AC50: 114 µM (active)
[7]
  AC50: 100 µM (active)
[8]
  AC50: 146 µM (active)
[9]
  outcome: inactive

## O=C(OCc1ccccc1)C(=O)OCc1ccccc1
[1]
  outcome: inactive
[3]
  outcome: inactive
[4]
  outcome: inactive
[5]
  outcome: inactive
[6]
  outcome: inactive
[7]
  outcome: inactive
[8]
  outcome: inactive
[9]
  outcome: inactive

## COC(=O)C1=C(C)NC(C)=C(C(=O)OCCN(C)Cc2ccccc2)C1c1cccc([N+](=O)[O-])c1 (configuration not stated)
[2]
  outcome: inactive
[3]
  outcome: inactive
[6]
  outcome: inactive
[7]
  outcome: inactive
[8]
  outcome: inactive
[9]
  outcome: inactive
